PLK1 PBD block = qHTS for Inhibitors of PLK1-PDB (polo-like kinase 1 - polo-box domain): Primary Screen; Serine/threonine-protein kinase PLK1 (Homo sapiens), P53350; Plk1 PBD binding of FITC phosphopeptide, fluorescence polarization; Potency, µM, for the others: max response, negative = inhibition, actives largely listed as inhibitors; actives 2.8% (n = 360,000); further: series mostly up to about 57 µM; on the % scale 0 is the no-effect control and ±100 the full control effect; nearly all actives have a fitted effect of over 65% in size
Target sequence (P53350 whole entry, looked up, the tested form may be a part): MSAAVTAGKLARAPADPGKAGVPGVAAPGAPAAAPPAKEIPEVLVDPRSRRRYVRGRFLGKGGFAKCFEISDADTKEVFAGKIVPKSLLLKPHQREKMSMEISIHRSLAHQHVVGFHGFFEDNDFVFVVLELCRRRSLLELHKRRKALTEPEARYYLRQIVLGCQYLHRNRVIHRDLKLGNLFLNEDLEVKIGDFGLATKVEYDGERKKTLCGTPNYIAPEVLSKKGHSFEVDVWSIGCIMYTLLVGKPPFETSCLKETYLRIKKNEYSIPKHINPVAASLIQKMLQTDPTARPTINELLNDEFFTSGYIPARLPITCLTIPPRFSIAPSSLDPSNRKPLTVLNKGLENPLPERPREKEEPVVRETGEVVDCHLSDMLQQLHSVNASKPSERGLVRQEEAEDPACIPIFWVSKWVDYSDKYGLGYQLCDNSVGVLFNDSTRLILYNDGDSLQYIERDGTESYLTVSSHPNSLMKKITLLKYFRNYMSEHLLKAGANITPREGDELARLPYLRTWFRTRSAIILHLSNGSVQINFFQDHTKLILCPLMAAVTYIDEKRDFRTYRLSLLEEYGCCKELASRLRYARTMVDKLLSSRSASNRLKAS
JMJD2A Tudor inh = qHTS Assay for Inhibitors of JMJD2A-Tudor Domain | Lysine-specific demethylase 4A (Homo sapiens), O75164 | AlphaScreen JMJD2A-Tudor / H3K4me3 peptide binding | Potency, µM (doses to about 114 µM), inactives show at the highest dose activity change, negative = inhibition, usual class: inhibitors | actives 4.4% (n = 390,000); further: on the % scale 0 is the no-effect control and ±100 the full control effect; nearly all actives have a fitted effect of over 50% in size
VDR inhibitor = Inhibitors of the vitamin D receptor (VDR): qHTS. VDR-SRC2-3 peptide fluorescence polarization, 2 h. AID 504847, 2011. Vitamin D3 receptor (Homo sapiens), P11473. actives 0.93% (n = 400,000). Potency, µM, inactives show max response, negative = inhibition, usual class: inhibitors; further: on the % scale 0 is the no-effect control and ±100 the full control effect
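The screen uses fluorescence polarization to detect compounds that interfere with recruitment of the SRC2-3 coactivator peptide to VDR; plates are read after 2 h at room temperature.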
G9a block = qHTS Assay for Inhibitors of Histone Lysine Methyltransferase G9a; Histone-lysine N-methyltransferase EHMT2 (Homo sapiens), Q96KQ7; G9a H3K9 monomethylation, AlphaScreen, 2 h; Potency, µM (titrated, usually from 102 µM), for inactives: top-dose activity, negative = inhibition, actives largely listed as inhibitors; actives 8.8% (n = 350,000); further: on the % scale 0 is the no-effect control and ±100 the full control effect; nearly all actives have a fitted effect of over 75% in size
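AlphaScreen read-out: biotin-H3K9 peptide (500 nM) methylation by 20 nM enzyme with 20 uM SAM, 2 h at room temperature after 15 min compound preincubation; anti-monomethyl H3K9 antibody plus donor/acceptor beads, 10 min dark.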
BAZ2B block = qHTS Assay for Inhibitors of BAZ2B. Bromodomain adjacent to zinc finger domain protein 2B (Homo sapiens), Q9UIF8. actives 4.4% (n = 360,000). AlphaScreen BAZ2B-H3K14Ac peptide displacement. AID 504333, 2011. Potency, µM (top dose mostly 114 µM), for the others: at the top dose activity change, negative = inhibition, usual class: inhibitors; further: on the % scale 0 is the no-effect control and ±100 the full control effect; nearly all actives have a fitted effect of over 60% in size
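Compounds, titrated to a top concentration of 110 uM, were incubated 30 min at room temperature with preformed BAZ2B/acetyl-K14 H3 peptide complex (50 nM each). Proximity signal was measured by AlphaScreen after 20 min with beads.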
HP1b chromo inh = HTS for Inhibitors of HP1-beta Chromodomain Interactions with Methylated Histone Tails | Chromobox protein homolog 1 (Homo sapiens), P83916 | AlphaScreen HP1-beta / biotin-H3K9me3 peptide binding | Potency, µM (series often up to 114 µM), for the others: at the top dose activity change, negative = inhibition, hits mostly inhibitors | actives 0.56% (n = 390,000) | AID 540317, 2011; further: nearly all actives have a fitted effect of over 70% in size
Target sequence (P83916 whole entry, looked up): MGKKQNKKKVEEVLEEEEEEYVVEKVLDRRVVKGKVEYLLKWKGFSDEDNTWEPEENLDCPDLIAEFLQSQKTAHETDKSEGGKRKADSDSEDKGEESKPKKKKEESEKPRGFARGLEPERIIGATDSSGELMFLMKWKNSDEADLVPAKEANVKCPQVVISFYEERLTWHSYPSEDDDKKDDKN
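AlphaScreen: HP1-beta (50 nM) preformed 30 min with biotin-H3(1-18)K9me3 peptide (50 nM) in PBS pH 7.4, 0.01% Tween-20. Compound added for 30 min at RT, then streptavidin donor/nickel chelate acceptor beads (10 ug/mL) for 30 min.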
* = called active by the depositor; ? = inconclusive; nt = not tested or not shown; [ ] = remark or other dose. Rows were chosen to be rich in hits. Some 11% of all compounds tested hit in one or more screens of this group. The call rests on the fitted dose curve; in most records, active means well fitted curve in the direction sought with a large enough effect; inconclusive means small, poorly fitted or top-dose-only effect, or another doubt; inactive means no such curve, though single readings can be large; an effect the other way counts as inactive or inconclusive. Potency means the concentration at half of the fitted maximal effect.

SMILES | PLK1 PBD block | JMJD2A Tudor inh | VDR inhibitor | G9a block | BAZ2B block | HP1b chromo inh
CC(=O)c1c(C(C)=O)c(C)n(-c2ccc(N)c(C)c2)c1C | -16.1% | -28.4% | -2.1% | 28.0%[12.7 µM] | -28.0% | 27.7%
COc1cccc(CN2CCNC(=O)C2CC(=O)NC2CCCC2)c1OC (stereo not drawn) | -14.2% | -24.0% | -20.7% | 39.8µM* | -15.7% | 9.3%
Cc1nc(N2CCN(S(=O)(=O)c3ccccc3C#N)CC2)c2c(-c3ccccc3)csc2n1 | -6.1% | -6.2% | -22.7% | 4.4%[12.7 µM] | 6.2% | 32.9%
CCN1/C(=C/c2ccc3cc(C)cc(C)c3[n+]2CC)Sc2cc(C)ccc21 | 11.0% | 15.8µM* | -0.4% | 15.8µM* | ? | ?
Cc1ccc(C2Nc3ccccc3-n3c(-c4ccccc4)c4c(=O)n(C)c(=O)n(C)c4c32)o1 (stereo not drawn) | nt | -12.3% | 17.7% | -27.7%[59 µM] | 3.9% | 46.5%
CCOC(=O)c1c(C)nn(-c2ccc(NC(=O)c3cccs3)cc2)c1C | -0.6% | -13.1% | 20.9% | -10.5%[12.7 µM] | -3.3% | 39.6%
CCOC(=O)Cn1nc(C)c(NC(=O)COc2ccc(C)c(C)c2)c1C | -2.7% | -7.7% | ? | -8.4%[12.7 µM] | 0.6% | 36.2%
Cc1c(C)n(CC(O)CSc2ccccc2)c2ccccc12 (stereo not drawn) | 2.38µM* | nt | nt | nt | nt | nt
CCn1c(/C=C/Nc2ccccc2)[n+](CC)c2ccc(Cl)cc21 | -6.9% | -23.0% | 7.4% | 44.7µM* | 2.7% | 6.6%
COC(=O)c1ccc(S(=O)(=O)c2ccccc2)c(N)c1 | -9.6% | -4.7% | -7.6% | -11.6%[59 µM] | 11.8% | 51.6%
Cn1sc2ccccc2c1=O | 4.74µM* | nt | nt | nt | nt | nt
CCOc1ccc(C2/C(=C(\O)c3ccc4c(c3)OCCO4)C(=O)C(=O)N2CCCn2ccnc2)cc1OC (stereo not drawn) | ? | -23.3% | -18.6% | -7.3% | -19.5% | 27.0%
O=S(=O)(NCCc1cn2ccccc2n1)c1ccc2c(c1)OCCO2 | -3.9% | -6.9% | -7.5% | -35.1% | 5.6% | 26.1%
O=c1c2ccccc2c(=O)n(-c2ccccc2)n1CCCCBr | -4.7% | 12.8% | 11.0% | nt | nt | 42.6%
S=C(Nc1cc(Cl)ccc1Cl)Nn1cnnc1 | 21.2µM* | -10.3% | 79.4µM* | 7.94µM* | -10.8% | -16.7%
CC(C)(C)OC(=O)C[C@@H]1C/C=C\C[C@H](CC(=O)NCCO)C(=O)N2CCC[C@H]2COC1=O | -9.1% | ? | -14.8% | nt | nt | 4.7%
O=C(O)c1cccc(-c2ccc(/C=N/Nc3ccc([N+](=O)[O-])cc3)o2)c1 | 47.3% | -27.5% | -9.5% | nt | 44.7µM* | -21.0%
CN(C(=O)CSc1nnc(-c2ccccc2)c(-c2ccccc2)n1)C1CCS(=O)(=O)C1 (stereo not drawn) | -17.3% | -27.1% | -8.4% | 8.1%[59 µM] | -11.2% | 31.9%
Cc1ccc(C(=O)NCC(=O)OCC(=O)c2cc(C)n(Cc3ccco3)c2C)cc1 | -5.0% | ? | -8.3% | 44.7µM* | ? | ?
CCOC(=O)N1CCC(NC(=O)c2cnn(-c3ccc(C)cc3)c2-n2cccc2)CC1 | nt | -9.0% | 19.9% | -19.6%[59 µM] | -14.0% | 0.7%
Cn1c(/N=C/c2ccc3c(c2)OCO3)nc2ccccc21 | -1.0% | -23.3% | 2.9% | -3.7% | -2.6% | -4.2%
CCOc1cc(/C=N/O)ccc1OCc1ccc(F)cc1 | 23.8µM* | 28.2µM* | 50.1µM* | -4.6%[59 µM] | 3.1% | ?
O=C(Nc1ccc(S(=O)(=O)N2CCOCC2)cc1)c1ccc(Cl)cc1Cl | -4.2% | -13.3% | -8.9% | 36.0% | 6.1% | 28.5%
O=C(O)c1ccc(N/N=C/c2ccc(-c3ccc(Cl)cc3Cl)o2)cc1 | 23.8µM* | -7.1% | -1.2% | ? | ? | 14.2%
C=CCN1CCC(=O)C(C(=O)OCC)=C1C(=O)OCC | -10.4% | -8.0% | -9.0% | nt | nt | 34.7%
SMILES | PLK1 PBD block | JMJD2A Tudor inh | VDR inhibitor | G9a block | BAZ2B block | HP1b chromo inh
COc1ccc(CCNC(=O)CN2C(=O)COc3ccccc32)cc1OC | nt | -10.4% | -7.2% | 8.6%[59 µM] | 25.2% | 53.1%
COC(=O)c1cc(C(=O)OC)n(Cc2ccc(F)cc2)c1C | -11.8% | 7.6% | 14.5% | 16.8% | 2.3% | 27.3%
Cc1ccc(CN2CCN(/N=C/c3ccc(C(F)(F)F)cc3)CC2)cc1 | -2.3% | ? | -4.3% | 5.9%[59 µM] | -34.2% | ?
CCOc1ccc(NC(=O)c2sc3ccccc3c2Cl)cc1 | nt | -2.6% | -19.4% | 13.6%[59 µM] | -1.4% | 31.1%
CSc1ncccc1C(=O)Nc1ccc(OC(F)(F)F)cc1 | 33.6µM* | 11.2µM* | -8.2% | 13.2% | -0.2% | 20.0%
CCCCCOc1ccc(CSc2n[nH]c(C)n2)cc1 | 29.9µM* | ? | ? | nt | 4.5% | -11.1%
CC(C)(C)c1ccc(OCCCNC2CCCC2)cc1 | -9.8% | 20µM* | 4.3% | 11.2µM* | 79.4µM* | -35.7%
CCCCC/C=C/C1=CC(=O)C[C@H](c2ccc(OC)c(OC)c2)C1 | -6.2% | -17.9% | -11.6% | 2.7%[0.501 µM] | -1.9% | 38.9%
CC[C@@]1(c2ccccc2OC)C(=O)N(C(=O)OC)N1C(=O)OC | ? | -16.8% | 23.7% | nt | -0.8% | 37.2%
Fc1ccc(C2c3cccn3CCN2C(=S)Nc2cccc(Br)c2)cc1 (stereo not drawn) | -6.6% | -20.3% | -12.3% | 70.8µM* | -33.1% | 5.2%
Cc1ccc(C(=O)C2=C(O)C(=O)N(c3ncccn3)C2c2ccc(Cl)cc2)o1 (stereo not drawn) | -10.8% | -35.8% | -1.2% | 10µM* | 10.9% | 32.5%
CN1CCN(CCC(=O)Nc2ccc(F)c(F)c2)CC1 | -7.0% | -14.0% | 10.2% | 9.9% | ? | 21.3%
O=c1c2ccccc2sn1-c1ccccc1F | 2.99µM* | nt | nt | nt | nt | nt
Cc1onc(-c2ccccc2Cl)c1C(=O)Nc1nn[nH]n1 | -4.4% | 56.2µM* | -8.1% | -6.7%[59 µM] | 79.4µM* | 19.3%
CC(C)(C)NC(=O)C(C1CC1)n1c(=O)c(-c2ccccc2)nc2ccccc21 (stereo not drawn) | -13.0% | nt | nt | nt | nt | nt
Cc1cn([C@H]2C[C@H](O)[C@@H](/C=C/C(=O)N3CCN(Cc4ccc(F)cc4)CC3)O2)c(=O)[nH]c1=O | -0.6% | nt | nt | nt | nt | nt

Bioassay records deposited in PubChem by National Center for Advancing Translational Sciences (NCATS).
